# The supplement of paper PMC8728848
# The entries come from a sample that favours the strongest signals as a whole.
# B1: CVN-E41G (protein)
# chain: MHHHHHHENLYFQSGNFSQACYNSAIQGSVLTSTCIRTNGGYNTSSIDLNSVIGNVDGSLKWQGSNFIETCRNTQLAGSSELAAECKTRAQQFVSTKINLDDHIAAIDGTLKYE
# Experiments:
# Assay in all cases: glycan array binding signal (z-score within array); higher = stronger binding
# Settings in all cases: glycan notation: IUPAC condensed, linker removed; mutation: E41G
# Fuc(a1-2)Gal(b1-3)GalNAc = target: Fuc(a1-2)Gal(b1-3)GalNAc
# In short: (§1)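 Arrays were curated from the Consortium for Functional Glycomics database, 3228 in total, and kept only where the protein sequence was available. Binding is expressed as a within-array Z-score. This score was averaged across arrays of the same protein sequence at different concentrations or buffers and across linkers, and negative values can be read as non-binding.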
# [1] = target: Fuc(a1-2)Gal(b1-3)GlcNAc(b1-3)GalNAc
# In short: as §1
# [2] = target: Fuc(a1-2)Gal(b1-3)GlcNAc(b1-3)[Fuc(a1-2)Gal(b1-3)GlcNAc(b1-6)]GalNAc
# In short: as §1
# [3] = target: Fuc(a1-2)Gal(b1-3)GlcNAc6S
# In short: as §1
# [4] = target: Fuc(a1-2)Gal(b1-3)[Fuc(a1-4)]GlcNAc
# In short: as §1
# [5] = target: Fuc(a1-2)Gal(b1-4)GlcNAc6S
# In short: as §1
# [6] = target: Fuc(a1-2)Gal(b1-4)[Fuc(a1-3)]GlcNAc(b1-2)[Fuc(a1-2)Gal(b1-4)[Fuc(a1-3)]GlcNAc(b1-4)]Man(a1-3)[Fuc(a1-2)Gal(b1-4)[Fuc(a1-3)]GlcNAc(b1-2)Man(a1-6)]Man(b1-4)GlcNAc(b1-4)GlcNAc
# In short: as §1
# [7] = target: Fuc(a1-2)Gal6S(b1-4)Glc6S
# In short: as §1
# [8] = target: Fuc(a1-2)[Gal(a1-3)]Gal(b1-4)Glc
# In short: as §1
# [9] = target: Fuc(a1-2)[Gal(a1-3)]Gal(b1-4)GlcNAc(b1-2)Man(a1-3)[Fuc(a1-2)[Gal(a1-3)]Gal(b1-4)GlcNAc(b1-2)Man(a1-6)]Man(b1-4)GlcNAc(b1-4)GlcNAc
# In short: as §1
# [10] = target: Fuc(a1-2)[Gal(a1-3)]Gal(b1-4)GlcNAc(b1-3)GalNAc
# In short: as §1
# [11] = target: Fuc(a1-2)[GalNAc(a1-3)]Gal(b1-3)GlcNAc(b1-2)Man(a1-3)[Fuc(a1-2)[GalNAc(a1-3)]Gal(b1-3)GlcNAc(b1-2)Man(a1-6)]Man(b1-4)GlcNAc(b1-4)[Fuc(a1-6)]GlcNAc
# In short: as §1
# [12] = target: Fuc(a1-2)[GalNAc(a1-3)]Gal(b1-4)GlcNAc(b1-3)Gal(b1-4)GlcNAc(b1-3)Gal(b1-4)GlcNAc
# In short: as §1
# Gal(a1-3)Gal(b1-3)GlcNAc = target: Gal(a1-3)Gal(b1-3)GlcNAc
# In short: as §1
# [13] = target: Gal(a1-3)Gal(b1-3)[Fuc(a1-4)]GlcNAc(b1-2)Man(a1-3)[Gal(a1-3)Gal(b1-3)[Fuc(a1-4)]GlcNAc(b1-2)Man(a1-6)]Man(b1-4)GlcNAc(b1-4)GlcNAc
# In short: as §1
# Gal(b1-2)Gal = target: Gal(b1-2)Gal
# In short: as §1
# [14] = target: Gal(b1-3)GalNAc(a1-3)[Fuc(a1-2)]Gal(b1-4)Glc
# In short: as §1
# [15] = target: Gal(b1-3)GlcNAc(b1-2)Man(a1-3)[Gal(b1-3)GlcNAc(b1-2)Man(a1-6)]Man(b1-4)GlcNAc(b1-4)GlcNAc
# In short: as §1
# [16] = target: Gal(b1-3)GlcNAc(b1-2)Man(a1-3)[Gal(b1-3)GlcNAc(b1-2)Man(a1-6)]Man(b1-4)GlcNAc(b1-4)[Fuc(a1-6)]GlcNAc
# In short: as §1
# [17] = target: Gal(b1-3)GlcNAc(b1-3)Gal(b1-3)GlcNAc
# In short: as §1
# [18] = target: Gal(b1-3)GlcNAc(b1-3)Gal(b1-4)GlcNAc(b1-2)[Gal(b1-3)GlcNAc(b1-3)Gal(b1-4)GlcNAc(b1-6)]Man(a1-6)[Gal(b1-3)GlcNAc(b1-3)Gal(b1-4)GlcNAc(b1-2)Man(a1-3)]Man(b1-4)GlcNAc(b1-4)[Fuc(a1-6)]GlcNAc
# In short: as §1
# [19] = target: Gal(b1-3)[Fuc(a1-4)]GlcNAc(b1-3)Gal(b1-4)[Fuc(a1-3)]GlcNAc
# In short: as §1
# [20] = target: Gal(b1-3)[Neu5Ac(b2-6)]GalNAc
# In short: as §1
# [21] = target: Gal(b1-4)GlcNAc(b1-2)Man(a1-3)[Gal(b1-4)GlcNAc(b1-2)Man(a1-6)]Man(b1-4)GlcNAc(b1-4)[Fuc(a1-6)]GlcNAc
# In short: as §1
# [22] = target: Gal(b1-4)GlcNAc(b1-2)[Gal(b1-4)GlcNAc(b1-4)]Man(a1-3)[Gal(b1-4)GlcNAc(b1-2)Man(a1-6)]Man(b1-4)GlcNAc(b1-4)GlcNAc
# In short: as §1
# [23] = target: Gal(b1-4)GlcNAc(b1-3)Gal(b1-4)GlcNAc(b1-3)Gal(b1-4)GlcNAc(b1-3)Gal(b1-4)GlcNAc(b1-2)[Gal(b1-4)GlcNAc(b1-3)Gal(b1-4)GlcNAc(b1-3)Gal(b1-4)GlcNAc(b1-3)Gal(b1-4)GlcNAc(b1-6)]Man(a1-6)[Gal(b1-4)GlcNAc(b1-3)Gal(b1-4)GlcNAc(b1-3)Gal(b1-4)GlcNAc(b1-3)Gal(b1-4)GlcNAc(b1-2)Man(a1-3)]Man(b1-4)GlcNAc(b1-4)[Fuc(a1-6)]GlcNAc
# In short: as §1
# [24] = target: Gal(b1-4)GlcNAc(b1-3)Gal(b1-4)[Fuc(a1-3)]GlcNAc(b1-3)Gal(b1-4)[Fuc(a1-3)]GlcNAc
# In short: as §1
binder,measurement,setting,value
B1,glycan array binding signal (z-score),Fuc(a1-2)Gal(b1-3)GalNAc,-0.178
same,glycan array binding signal (z-score),[1],-0.168
same,glycan array binding signal (z-score),[2],-0.093
same,glycan array binding signal (z-score),[3],-0.182
same,glycan array binding signal (z-score),[4],-0.157
same,glycan array binding signal (z-score),[5],-0.144
same,glycan array binding signal (z-score),[6],0.014
same,glycan array binding signal (z-score),[7],-0.023
same,glycan array binding signal (z-score),[8],-0.166
same,glycan array binding signal (z-score),[9],-0.122
same,glycan array binding signal (z-score),[10],-0.189
same,glycan array binding signal (z-score),[11],0.532
same,glycan array binding signal (z-score),[12],-0.163
same,glycan array binding signal (z-score),Gal(a1-3)Gal(b1-3)GlcNAc,-0.138
same,glycan array binding signal (z-score),[13],1
same,glycan array binding signal (z-score),Gal(b1-2)Gal,-0.147
same,glycan array binding signal (z-score),[14],-0.175
same,glycan array binding signal (z-score),[15],0.069
same,glycan array binding signal (z-score),[16],-0.141
same,glycan array binding signal (z-score),[17],-0.13
same,glycan array binding signal (z-score),[18],1.02
same,glycan array binding signal (z-score),[19],-0.151
same,glycan array binding signal (z-score),[20],-0.158
same,glycan array binding signal (z-score),[21],-0.15
same,glycan array binding signal (z-score),[22],-0.165
same,glycan array binding signal (z-score),[23],-0.125
same,glycan array binding signal (z-score),[24],-0.099
